FMDV inh = High Throughput Screening for Foot and Mouth Disease Virus Antivirals | 410,000 compounds, 1.2% hits | FMDV antiviral cell-based qHTS | Potency, µM (series often up to 57.9 µM), for the others: top-dose activity change, negative = inhibition, most hits filed as inhibitors; calls by dose curve; tested in HEK293T cells; also: read-out not given here; potency is read from the fitted curve at half-maximal effect; nearly all actives have a fitted effect of over 45% in size
HCV inhibitor = qHTS Assay for Inhibitors of Hepatitis C Virus (HCV) | Huh7.5.1 HCVcc-Cre infection, luciferase reporter, 44 h | 340,000 compounds, 3.4% hits | Potency, µM (doses to about 41.8 µM), for the others: top-dose activity change, negative = inhibition, most hits filed as inhibitors; also: potency is read from the fitted curve at half-maximal effect
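Cells (1,000/well) were plated 4 h before compound, then infected with HCVcc-Cre virus (~0.5 moi). After 44 h further culture, infection was read as luciferase luminescence following a 15 min substrate incubation at room temperature.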
FBPA Giardia inh = qHTS Assay for Inhibitors of Fructose-1,6-bisphosphate Aldolase from Giardia Lamblia; 290,000 compounds, 0.71% hits; A8B2U2; purified Giardia FBPA; Potency, µM (highest dose often 59.6 µM), inactives show top-dose activity, negative = inhibition, most hits filed as inhibitors; also: potency is read from the fitted curve at half-maximal effect; nearly all actives have a fitted effect of over 55% in size
Target sequence (A8B2U2 whole entry, looked up): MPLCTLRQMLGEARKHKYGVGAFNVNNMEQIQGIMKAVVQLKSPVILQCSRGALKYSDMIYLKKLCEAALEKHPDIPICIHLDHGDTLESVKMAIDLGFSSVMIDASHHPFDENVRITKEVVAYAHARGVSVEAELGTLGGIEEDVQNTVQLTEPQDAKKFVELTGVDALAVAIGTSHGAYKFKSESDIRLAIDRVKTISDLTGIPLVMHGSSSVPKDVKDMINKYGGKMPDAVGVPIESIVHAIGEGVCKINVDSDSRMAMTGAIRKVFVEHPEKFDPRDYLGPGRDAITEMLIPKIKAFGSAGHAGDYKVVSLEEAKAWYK
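40 nM FBPA preincubated 10 min at RT with compound (up to 57.5 uM final), then substrate plus GAPDH/TPI/NAD/arsenate coupling and diaphorase/resazurin added. Fluorescence read after 20 min at RT, 525/598 nm.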
HCMV antiviral = qHTS Assay for inhibitors of the human cytomegalovirus (HCMV) | HFF cells, HCMV-luciferase reporter, 72 h; stronger effect = lower value | activity change, negative = inhibition, % at 57.5 µM | 410,000 compounds, 4.5% hits | AID 1259415, 2018; in the data active = activity change below about -60%; inconclusive = no clear call, values can overlap the other calls; inactive = above about -39%
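Steps: HFFs plated, 16 h 37C; compounds added; HCMV-luciferase added to MOI 1 PFU/cell; 72 h 37C; OneGlo reagent, 5 min room temperature; luminescence read, normalized to controls.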
Marburg entry inh = qHTS for inhibitors of binding or entry into cells for Marburg Virus; AID 540276, 2011; 300,000 compounds, 1.8% hits; Potency, µM (top dose mostly 37.8 µM), for the others: top-dose activity change, negative = inhibition, most hits filed as inhibitors; Marburg virus pseudotyped entry inhibition, cell reporter; calls by dose curve; tested in HEK293 cells; also: potency is read from the fitted curve at half-maximal effect
LASV entry inh = qHTS for Inhibitors of binding or entry into cells for Lassa Virus | AID 540256, 2011 | Potency, µM (series often up to 37.9 µM), for inactives: at the highest dose activity change, negative = inhibition, actives largely listed as inhibitors | Lassa virus pseudotype entry inhibition, cell reporter | 300,000 compounds, 1.2% hits; calls by dose curve; tested in HEK293 cells; also: potency is read from the fitted curve at half-maximal effect; nearly all actives have a fitted effect of over 50% in size
The depositor's hits bear a star; ? = inconclusive; / = no result shown; + = active, no number; [ ] = remark or other dose. The list is not random: actives were taken first. Their share in the collection is about 8.3%. Unless noted, calls follow the shape of the dose curve; as a rule, active = well fitted curve in the direction sought with a large enough effect; inconclusive = small, poorly fitted or top-dose-only effect, or another doubt; inactive = no such curve, though single readings can be large; an effect the other way counts as inactive or inconclusive. % is scaled to controls: 0 for no effect and ±100 for the full control effect.

SMILES | FMDV inh | HCV inhibitor | FBPA Giardia inh | HCMV antiviral | Marburg entry inh | LASV entry inh
CCc1ccc(NC(=O)c2sc(-n3nc(C)c(CCC(C)C)c3C)nc2C)cc1 | -22% | / | / | -4 | -5%[46.1 µM] | 13%[46.1 µM]
COc1nnc(-c2ccc(N3CCOCC3)c(NC(=O)C3CCCCC3)c2)c2ccccc12 | ? | ? | -3% | ? | -13% | -7%
COc1ccc(C(=O)N2CCC3(CCN(Cc4ccccc4OC)CC3)CC2)cc1 | -8% | / | 3% | / | / | /
Cc1noc(/C=C/N(C)C)c1S(=O)(=O)N1CCN(c2ccccc2)CC1 | -26% | ? | -4% | -86* | / | /
CN(C)C(CNC(=O)c1cccc(S(=O)(=O)N(C)C)c1)c1ccccc1 (centres undefined) | 3% | 15% | 3% | 4 | 15% | ?
CCCOc1ccc(CCCN=C(N)N)cc1Cl | ? | 8.9µM* | 4% | -74* | ? | 0%
Cc1ccc(-c2nc3cccnc3o2)cc1NC(=O)COc1ccc(C(C)(C)C)cc1 | ? | ? | -6% | -29 | ? | 10µM*
COc1ccc(/C=C(\C#N)C(=O)N2CCOCC2)cc1Br | -9% | 25% | 5% | -39 | 5% | -5%
C[C@H]1COc2cc(N3CCCC3)ccc2S(=O)(=O)N1 | / | / | / | -1 | / | 1%[46.1 µM]
CCOC(=O)N1CCN(c2cc(N3CCOCC3)c(F)cc2[N+](=O)[O-])CC1 | 0% | -13% | 3% | 6 | -7% | 7.9µM*
Cc1cc(=O)oc2c(O)c(O)ccc12 | -2% | ? | 7.1µM* | -37 | / | /
CCOc1nc2ccccc2cc1C=O | 5% | 2% | 0% | -73* | 3%[46.1 µM] | -5%
COc1ccc(CCN(C)CCCOc2ccc(S(=O)(=O)c3[nH]c4ccccc4c3C(C)C)cc2)cc1OC | -29% | / | ? | / | / | /
CC(=O)NC(c1cc(Cl)c2cccnc2c1O)C(C)C (centres undefined) | -18% | / | / | -98* | / | /
CCN(Cc1ccccc1)C(=O)Cn1c(=O)oc2cc(S(=O)(=O)N3CCCCCC3)ccc21 | -6% | / | / | ? | -4%[46.1 µM] | ?
O=C(CN(Cc1ccccc1F)C(=O)c1csnn1)NCc1ccc2c(c1)OCO2 | -5% | -3% | 9% | -16 | -8%[46.1 µM] | 2.8µM*
Cc1ccc(S(=O)(=O)N(C)c2ccc(OCC(=O)Nc3nc4c(ccc5ccccc54)s3)cc2)cc1 | 3% | ? | -2% | 24 | 1.4µM* | 2%
COC(=O)COc1ccc2oc(=O)cc(-c3cc4ccccc4o3)c2c1 | -6% | -4% | / | 41 | / | /
Oc1ccccc1-c1nc(NCC2CCCO2)c2ccccc2n1 (centres undefined) | ? | 13µM* | 1% | 18 | -23% | 12%
Cc1noc(/C=C/N(C)C)c1S(=O)(=O)N1CCCC(C(=O)NCc2ccc(Cl)cc2)C1 (centres undefined) | 13% | / | 4% | -10 | ? | 20%[14.3 µM]
COc1cccc(-c2nc(NCC3CCCO3)c3ccccc3n2)c1O (centres undefined) | 18µM* | ? | -4% | 33 | ? | ?
Cc1cccc(N2CCN(C(=O)CSCc3ccc(F)cc3)CC2)c1C | -3% | / | / | -27 | / | 4%[46.1 µM]
COc1ccc(C(CNC(=O)c2cc(S(=O)(=O)N3CCN(c4ccccc4)CC3)ccc2Cl)N(C)C)cc1 (centres undefined) | ? | 16µM* | / | -39 | / | /
CC(=O)Oc1ccc(C2=Cc3ccc(OC(C)=O)cc3OC2C)cc1 (centres undefined) | 7% | ? | / | ? | ? | 6.3µM*
Cc1csc(NC(=O)CSc2nc3ccccc3c(=O)[nH]2)n1 | -13% | 29% | -9% | 53 | 4.6µM* | ?
SMILES | FMDV inh | HCV inhibitor | FBPA Giardia inh | HCMV antiviral | Marburg entry inh | LASV entry inh
CCCCN1C[C@H](CO)Oc2cccc(F)c2S1(=O)=O | -6% | 0.56µM* | / | 9 | / | ?
CC(C)(C)c1ccc(C(=O)Nc2ccc(N3CCOCC3)cc2)cc1 | / | 1.8µM* | -7% | -78* | ? | -28%
CCOC(=O)OCC1OC(CCc2ccccc2)CCC1Oc1ccc(OC)cc1 (centres undefined) | / | / | 1%[12.9 µM] | / | / | /
O=C(NCCc1ccccc1)c1cccc2c1C(=O)N(C1CCCCC1)C2 | -15% | -12% | / | -35 | 20%[46.1 µM] | -3%[46.1 µM]
Cc1ccc(N(C(=O)c2snc(C(N)=O)c2N)C(C(=O)NC2CCCC2)c2ccc(C)o2)cc1 (centres undefined) | -4% | ? | 5% | -19 | ? | ?
CN(CCc1ccccc1)C(=O)c1ccc(NC(=O)Cc2ccc(NC(=O)C3CCCN(C(=O)CCc4ccccc4)C3)cc2)cc1 (centres undefined) | ? | 0.56µM* | / | -71* | / | /
CC1Cc2cc(S(=O)(=O)CCC(=O)Nc3ccc(Cl)cc3F)ccc2N1C(=O)C1CC1 (centres undefined) | ? | / | / | ? | / | -8%[46.1 µM]
CN(C)C(=O)Oc1ccc2oc(=O)cc(-c3cc4ccccc4o3)c2c1 | 0% | 11µM* | -2% | -20 | / | /
COC(=O)C/C=C\[C@@H](C)[C@@H](/C=N\OC[C@@H](C)[C@H](OCc1ccccc1)C(C)C)OC | / | / | 0%[12.9 µM] | / | / | /
COC(=O)c1[nH]c2cc(OC)ccc2c1NC(=O)c1c(F)cccc1F | 12% | 13µM* | -1% | -16 | / | /
COc1ccc(CN(C2CCCCC2C)S(=O)(=O)c2ccc(S(=O)(=O)N(C)C)cc2)cc1OC (centres undefined) | -27% | 13% | -4% | -79* | ? | ?
CCOC(=O)Cc1csc(NC(=O)/C=C/c2ccccc2Cl)n1 | -36% | ? | -8% | -12 | ? | ?
O=C(/C=C\c1ccc(O)c(O)c1)O[C@@H](Cc1ccc(O)c(O)c1)C(=O)O | -19% | / | -29% | / | / | /
Cc1nc(N2CCN(C)CC2)c2c(C)c(C(=O)Nc3ccc(C)c(F)c3)sc2n1 | 0% | 8.9µM* | -1% | 35 | ? | 0%
CC(C)(C)c1ccc(O[C@@H]2[C@H](O)CO[C@@H]2C=CC#Cc2ccccc2)cc1 | / | / | / | / | -9%[14.2 µM] | /
COc1ccccc1/C=C1\SC(=S)N(CCC(=O)N2CCCCC2CCO)C1=O (centres undefined) | 0% | ? | 0% | -77* | ? | -12%[46.1 µM]
